The source made the active and inactive calls.
Columns and labels:
[1] = system: Plasmodium falciparum Sir2 (PF13_0152, Sir2A); assay: pfSir2 binders on small-molecule microarrays, primary screen, biochemical, small-molecule microarray, 635 nm fluorescence (AID 1098); conditions: small-molecule microarray binding, fluorescence 635 nm; higher = more signal;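 further: score merges spot fluorescence intensity with its signal-to-noise ratio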
[2] = small-molecule microarray binders of probe aDKK1, primary screen, biochemical, biotinylated probe, 635/667 nm fluorescence (AID 1099); conditions: higher = more signal;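 further: score merges 667nm spot fluorescence with signal to noise across triplicate slides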
[3] = small-molecule microarray binders of probe aCHRDL2, primary screen, biochemical, biotinylated probe, 635/667 nm fluorescence (AID 1100); conditions: higher = more signal
[4] = splicing luciferase reporter signal modulators, primary screen, spliceosome inhibition project, cell-based, HEK293, splice +/- reporter (AID 1101); conditions: luminescence, 24 h, higher = more signal, called active from +8 up or from −8 down;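 further: HEK293 cells carrying a splicing-competent luciferase reporter gene; test concentration not given here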
[5] = target: Fibroblast growth factor 10 (Homo sapiens) (UniProt O15520); assay: FGF10 binders on small-molecule microarrays, primary screen, biochemical, small-molecule microarray, 635 nm fluorescence (AID 1102); conditions: FGF10 binding, fluorescence 635 nm, higher = more signal
[6] = system: glycogen synthase kinase-3 (GSK3A per assay name; protocol says GSK3B); assay: GSK3 binders on small-molecule microarrays, primary screen, biochemical, small-molecule microarray, 635 nm fluorescence, GSK3A (AID 1103); conditions: small-molecule microarray binding, fluorescence 635 nm; higher = more signal; further: the record names both GSK3A and GSK3B
[7] = target: Epidermal growth factor receptor (Homo sapiens) (UniProt P00533); assay: EGFR binders on small-molecule microarrays, primary screen, biochemical, small-molecule microarray, 635 nm fluorescence (AID 1104); conditions: EGFR binding, higher = more signal;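 further: score merges 667 nm emission intensity with spot signal to noise over triplicate slides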
[8] = target: Follistatin-related protein 3 (Homo sapiens) (UniProt O95633); assay: FSTL3 binders on small-molecule microarrays, primary screen, biochemical, small-molecule microarray, 635 nm fluorescence (AID 1105); conditions: FSTL3 binding, higher = more signal;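 further: score merges emission near 667 nm and signal to noise per printed spot across three slides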
[9] = target: Dickkopf-related protein 1 (Homo sapiens) (UniProt O94907); assay: DKK1 binders on small-molecule microarrays, primary screen, biochemical, small-molecule microarray, 635 nm fluorescence scan (AID 1106); conditions: DKK1 binding, higher = more signal;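 further: score merges emission near 667 nm with signal to noise over three replicate slides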
[10] = system: Inhibin beta A chain (activin A); assay: INHBA (activin A) binders on microarrays, primary screen, biochemical, small-molecule microarray, 635 nm fluorescence scan (AID 1107); conditions: small-molecule microarray binding, higher = more signal;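 further: mouse activin A protein probed at 4.33 µg/mL on printed slides; score merges bound-protein fluorescence near 667 nm with spot signal-to-noise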
[11] = system: Human papillomavirus type 1a protein E7 (residues 44-93); assay: HPV1a E7 fragment binders on microarrays, primary screen, biochemical, small-molecule microarray, residues 44-93, 635 nm fluorescence (AID 1108); conditions: small-molecule microarray binding, fluorescence 635 nm; higher = more signal;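 further: E7 fragment applied at 1 µg/mL in TBST for 1 h at 4 C; score combines spot fluorescence with its signal to noise ratio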
[12] = modulators of HCV replicon luciferase signal, primary screen, HCV replication inhibitor project, Huh7 cells, luciferase reporter (AID 1109); conditions: 48 h, higher = more signal;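 further: huh7 hepatoma cells harbouring a luciferase neomycin HCV replicon reporter; luciferase luminescence as measure of HCV replicon replication; test concentration not given here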
[13] = target: Left-right determination factor 2 (Homo sapiens) (UniProt O00292); assay: LEFTY2 binders on small-molecule microarrays, primary screen, biochemical, small-molecule microarray, 635 nm fluorescence scan (AID 1110); conditions: LEFTY2 binding, higher = more signal
[14] = target: Calmodulin-1 (Homo sapiens) (UniProt P0DP23); assay: CALM1 binders on microarrays, EGTA buffer, profiling panel, biochemical, small-molecule microarray, Cy5-labelled CALM1 (AID 1111); conditions: Cy5-CALM1 binding fluorescence, higher = more signal;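 further: labelled calmodulin applied in Tris saline Tween buffer holding calcium plus EGTA and DTT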
[15] = target: Calmodulin-1 (Homo sapiens) (UniProt P0DP23); assay: calcium-bound CALM1 binders on microarrays, profiling panel, artefact control for SMM control-protein annotation, biochemical, small-molecule microarray, Cy5-labelled CALM1, plus calcium (AID 1112); conditions: Cy5-CALM1 binding fluorescence, higher = more signal;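 further: score merges spot fluorescence with signal to noise from triplicate slides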
[16] = small-molecule microarray binders of probe aWnt5a, primary screen, biochemical, biotinylated probe, 635/667 nm fluorescence (AID 1113); conditions: higher = more signal;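 further: score merges 667 nm fluorescence intensity with signal-to-noise per printed feature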
[17] = small-molecule microarray binders of probe aShh, primary screen, biochemical, biotinylated probe, 635/667 nm fluorescence (AID 1114); conditions: higher = more signal;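 further: probe is biotin-labelled aShh protein from a stem cell growth factor screen; measures binding of labelled protein to compounds printed on the slide; score merges feature fluorescence at 667 nm with signal-to-noise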
[18] = small-molecule microarray binders of probe aNog, primary screen, biochemical, biotinylated probe, 635/667 nm fluorescence (AID 1115); conditions: higher = more signal;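 further: probe is biotinylated aNog protein used at 0.15 µg/mL for 1 h at 4 C; z-score combines 667 nm fluorescence of each spot with its signal to noise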
[19] = target: Torsin-1A-interacting protein 1 (Homo sapiens) (UniProt Q5JTV8); assay: LAP1 binders from COS7 cell lysate, primary screen, small-molecule microarray, 635/667 nm fluorescence (AID 1116); conditions: COS7-hLAP1 lysate binding, 635 nm fluorescence, higher = more signal
[20] = target: Alpha-bungarotoxin (Bungarus multicinctus) (UniProt P60615); assay: alpha-bungarotoxin binders on microarray, profiling panel, artefact control for SMM control protein annotation, biochemical, small-molecule microarray, Alexa647 label, 635/667 nm fluorescence (AID 1117); conditions: alpha-BTX-A647 binding fluorescence, higher = more signal
Sequence of Alpha-bungarotoxin (Bungarus multicinctus) (P60615 whole entry, looked up): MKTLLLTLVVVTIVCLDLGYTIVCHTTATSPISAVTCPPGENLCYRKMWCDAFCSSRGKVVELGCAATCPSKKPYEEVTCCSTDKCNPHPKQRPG

Sequence of Fibroblast growth factor 10 (Homo sapiens) (O15520 whole entry, looked up): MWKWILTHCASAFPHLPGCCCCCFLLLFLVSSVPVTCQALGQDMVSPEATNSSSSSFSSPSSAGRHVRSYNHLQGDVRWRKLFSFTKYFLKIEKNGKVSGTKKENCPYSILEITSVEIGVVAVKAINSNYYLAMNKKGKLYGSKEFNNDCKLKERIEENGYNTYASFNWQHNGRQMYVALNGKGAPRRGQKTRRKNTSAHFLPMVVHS
Sequence of Dickkopf-related protein 1 (Homo sapiens) (O94907 whole entry, looked up): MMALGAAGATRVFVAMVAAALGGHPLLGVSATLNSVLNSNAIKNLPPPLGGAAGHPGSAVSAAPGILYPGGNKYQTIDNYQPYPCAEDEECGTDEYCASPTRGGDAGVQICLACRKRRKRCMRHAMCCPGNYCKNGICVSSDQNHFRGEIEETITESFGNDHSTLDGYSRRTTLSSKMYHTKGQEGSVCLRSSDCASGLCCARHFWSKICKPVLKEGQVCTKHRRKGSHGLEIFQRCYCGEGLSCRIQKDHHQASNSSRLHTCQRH
Sequence of Torsin-1A-interacting protein 1 (Homo sapiens) (Q5JTV8 whole entry, looked up): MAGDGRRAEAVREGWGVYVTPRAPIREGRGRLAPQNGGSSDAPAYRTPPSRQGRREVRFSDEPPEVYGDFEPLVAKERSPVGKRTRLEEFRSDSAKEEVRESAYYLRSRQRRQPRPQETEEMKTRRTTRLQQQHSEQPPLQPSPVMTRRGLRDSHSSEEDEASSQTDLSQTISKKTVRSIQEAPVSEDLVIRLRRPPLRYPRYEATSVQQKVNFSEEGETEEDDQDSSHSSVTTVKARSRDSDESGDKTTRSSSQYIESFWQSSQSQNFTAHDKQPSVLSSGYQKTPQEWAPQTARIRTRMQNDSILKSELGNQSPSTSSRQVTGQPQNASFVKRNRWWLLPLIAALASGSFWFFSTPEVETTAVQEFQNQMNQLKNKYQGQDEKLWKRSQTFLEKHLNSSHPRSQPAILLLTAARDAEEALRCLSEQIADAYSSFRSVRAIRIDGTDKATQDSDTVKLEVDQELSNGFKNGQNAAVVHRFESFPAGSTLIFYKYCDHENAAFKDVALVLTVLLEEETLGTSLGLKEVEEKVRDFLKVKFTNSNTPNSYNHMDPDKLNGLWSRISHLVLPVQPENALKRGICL
Sequence of Epidermal growth factor receptor (Homo sapiens) (P00533 whole entry, looked up): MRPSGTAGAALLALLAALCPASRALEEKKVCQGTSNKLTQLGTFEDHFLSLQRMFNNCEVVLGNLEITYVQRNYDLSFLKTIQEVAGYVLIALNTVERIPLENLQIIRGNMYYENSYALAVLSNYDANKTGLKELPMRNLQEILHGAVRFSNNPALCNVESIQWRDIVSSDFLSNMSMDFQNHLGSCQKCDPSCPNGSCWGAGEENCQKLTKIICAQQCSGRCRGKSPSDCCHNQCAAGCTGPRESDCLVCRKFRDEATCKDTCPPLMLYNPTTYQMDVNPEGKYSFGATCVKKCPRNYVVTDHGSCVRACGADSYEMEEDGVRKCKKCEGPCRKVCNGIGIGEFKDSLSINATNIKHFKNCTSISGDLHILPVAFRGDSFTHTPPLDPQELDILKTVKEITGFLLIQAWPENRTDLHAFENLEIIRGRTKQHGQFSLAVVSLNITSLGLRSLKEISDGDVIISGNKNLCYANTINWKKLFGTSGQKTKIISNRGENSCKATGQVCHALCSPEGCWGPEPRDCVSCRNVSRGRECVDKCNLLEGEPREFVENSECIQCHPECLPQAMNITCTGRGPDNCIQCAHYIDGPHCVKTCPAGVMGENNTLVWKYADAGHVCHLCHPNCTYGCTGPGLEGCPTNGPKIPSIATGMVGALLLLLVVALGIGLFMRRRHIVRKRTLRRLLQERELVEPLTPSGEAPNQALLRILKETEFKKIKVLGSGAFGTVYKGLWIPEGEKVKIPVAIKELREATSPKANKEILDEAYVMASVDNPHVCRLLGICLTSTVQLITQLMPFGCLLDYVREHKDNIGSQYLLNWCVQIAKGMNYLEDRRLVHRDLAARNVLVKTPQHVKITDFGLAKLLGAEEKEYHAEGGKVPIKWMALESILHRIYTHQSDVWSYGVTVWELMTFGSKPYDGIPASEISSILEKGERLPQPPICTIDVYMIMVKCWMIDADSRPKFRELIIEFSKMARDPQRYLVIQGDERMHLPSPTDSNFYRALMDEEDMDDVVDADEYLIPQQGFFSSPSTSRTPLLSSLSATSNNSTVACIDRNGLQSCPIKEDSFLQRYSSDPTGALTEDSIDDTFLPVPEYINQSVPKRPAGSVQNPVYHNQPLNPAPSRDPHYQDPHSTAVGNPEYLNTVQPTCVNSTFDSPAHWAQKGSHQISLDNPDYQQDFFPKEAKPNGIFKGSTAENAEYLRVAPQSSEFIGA
Sequence of Left-right determination factor 2 (Homo sapiens) (O00292 whole entry, looked up): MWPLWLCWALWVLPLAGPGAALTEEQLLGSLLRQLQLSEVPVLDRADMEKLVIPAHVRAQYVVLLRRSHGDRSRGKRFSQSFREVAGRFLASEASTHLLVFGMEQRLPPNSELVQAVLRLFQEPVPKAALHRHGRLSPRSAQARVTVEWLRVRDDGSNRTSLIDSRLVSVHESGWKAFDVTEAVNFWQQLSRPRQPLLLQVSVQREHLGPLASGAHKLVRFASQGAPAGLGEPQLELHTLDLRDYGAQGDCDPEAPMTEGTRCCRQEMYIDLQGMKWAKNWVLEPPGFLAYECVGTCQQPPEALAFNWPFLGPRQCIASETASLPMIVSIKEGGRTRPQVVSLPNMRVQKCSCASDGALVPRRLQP
Sequence of Follistatin-related protein 3 (Homo sapiens) (O95633 whole entry, looked up): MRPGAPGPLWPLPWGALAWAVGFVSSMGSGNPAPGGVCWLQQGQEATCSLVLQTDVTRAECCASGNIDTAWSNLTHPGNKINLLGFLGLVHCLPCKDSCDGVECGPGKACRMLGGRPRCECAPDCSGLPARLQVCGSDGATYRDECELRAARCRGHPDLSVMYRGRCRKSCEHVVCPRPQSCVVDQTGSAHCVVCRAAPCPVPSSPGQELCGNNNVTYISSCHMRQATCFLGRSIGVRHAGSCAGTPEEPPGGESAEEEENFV

Row | SMILES | composite z-score [1] | composite z-score [2] | composite z-score [3] | z-score [4] | composite z-score [5] | composite z-score [6] | composite z-score [7] | composite z-score [8] | composite z-score [9] | composite z-score [10] | composite z-score [11] | z-score [12] | composite z-score [13] | composite z-score [14] | composite z-score [15] | composite z-score [16] | composite z-score [17] | composite z-score [18] | composite z-score [19] | composite z-score [20]
1 | O=C(O)[C@@H]1C[C@@H]2C(=O)N3CCC[C@H]3C(=O)N2[C@@H]1c1ccc(O)cc1 | 1.51 | 0.857 | 0.11 | -2.2 (inactive) | 0.196 | 0.762 | 0.426 | 0.987 | 0.975 | 0.852 | 1.05 | 3.97 | 0.48 | 0.271 | 0.204 | -0.0701 | -0.0289 | -0.226 | 0.343 | 0.964
2 | C=C(COC)C(=O)CC[C@@H](OC(C)=O)c1cccc(OCCO)c1 | 0.114 | -0.0524 | 0.225 | 1.32 (inactive) | 1.38 | -0.911 | -0.934 | -0.303 | 0.227 | 1.01 | -0.297 | -2.41 | -0.278 | -0.582 | -0.909 | -0.0403 | -0.214 | -0.0827 | 0.578 | -0.485
3 | CC[C@@H]1C=C(C(=O)O)[C@H](c2ccc(C#N)cc2)N1S(=O)(=O)c1ccc(C)cc1 | 1.1 | 0.313 | 0.863 | 0.552 (inactive) | 0.396 | 0.39 | -0.967 | -0.406 | -1.22 | 0.264 | 0.458 | -0.651 | 0.635 | 1.45 | -0.0241 | 0.0136 | -0.0324 | 0.598 | 2.47 | 0.62
4 | Cc1ccc(F)cc1S(=O)(=O)N[C@@H]1CCN(Cc2ccc(Br)cc2)C1 | 0.0002 | -0.16 | -0.418 | -1.12 (inactive) | 0.69 | -0.751 | 0.529 | 0.752 | 0.677 | 0.359 | -1.51 | -1.5 | 0.681 | -1.03 | -0.806 | -0.126 | -0.214 | -0.252 | 0.418 | 0.322
5 | CCOC(=O)C1=C[C@@H](c2ccccc2)N(S(=O)(=O)c2ccc(C)cc2)[C@H]1c1ccc(OC)cc1 | 0.979 | 1.16 | 1.05 | -0.71 (inactive) | 0.957 | 0.938 | 0.561 | 0.652 | 0.0786 | 1.25 | 0.796 | -1.92 | 0.976 | 1.6 | 0.736 | 0.661 | 0.926 | 1.25 | 0.118 | 1.24
6 | CC(C)[Si](C#C[Si](C(C)C)(C(C)C)C(C)C)(O[C@H](c1ccccc1)c1cn(Cc2ccccc2)nn1)C(C)C | 0.144 | -0.138 | -0.465 | 0.501 (inactive) | 0.279 | 0.654 | 0.392 | 0.628 | 0.405 | 0.218 | 1.06 | -0.0298 | 0.637 | 0.192 | -0.774 | -0.0794 | -0.0769 | 0.256 | 0.352 | 0.717
7 | CCCC[C@@H](O)C1=C(COc2ccccc2)C[C@H]2C(=O)N(Cc3ccccc3)C(=O)[C@H]2[C@H]1CO | 0.146 | -0.302 | -0.195 | -0.249 (inactive) | 0.574 | -0.0802 | 0.357 | 0.78 | 0.638 | 0.526 | 0.207 | -2.3 | 0.321 | 0.422 | -0.451 | -0.161 | -0.214 | -0.213 | 0.176 | 1.29
8 | CO[C@H]1O[C@H](CO)[C@@H](OC(=O)CCc2ccccc2)[C@@H]2OC(=O)[C@@H](Cc3ccccc3)C/C=C/C[C@H](Cc3ccccc3)C(=O)O[C@@H]12 | 0.228 | 0.253 | 0.585 | -1.57 (inactive) | 0.469 | 0.714 | -0.199 | 1.11 | 0.46 | 0.925 | 1.3 | -1.97 | 0.0673 | 0.485 | 0.0529 | -0.0802 | 0.772 | 0.156 | -0.161 | 1.29
9 | COCCCNC(=O)[C@@]1(CCC(=O)OC(C)(C)C)N=C(c2ccc(OCCCO)cc2)O[C@H]1c1ccccc1N=[N+]=[N-] | 1.46 | 1.36 | 1.32 | -0.912 (inactive) | 1.23 | 1.31 | -0.182 | 0.209 | 0.795 | 0.739 | 0.515 | 1.46 | 0.473 | 2.01 | 0.807 | 0.302 | 0.0326 | -0.261 | 2.32 | 1.71
10 | NC(=O)[C@H]1[C@@H]2C(=O)O[C@@H](c3ccccc3)[C@@H](c3ccccc3)N2[C@@H](c2ccc(OCCO)cc2)[C@]12C(=O)Nc1ccc(C#CCCO)cc12 | 0.912 | 0.313 | 0.485 | 0.728 (inactive) | 0.251 | 0.608 | 0.189 | 0.255 | 0.24 | 0.779 | 0.333 | -1.39 | -0.128 | 0.947 | 0.382 | 0.055 | -0.253 | -0.387 | 0.757 | 1.59
11 | O=C(O)[C@@H]1[C@@H]2C(=O)N(c3ccccc3)C(=O)[C@@H]2C[C@@H]1Sc1ccccc1 | 1.61 | 0.638 | 0.519 | 0.393 (inactive) | -0.694 | -1.74 | -0.498 | -0.852 | -1.19 | 0.656 | -0.933 | 0.0105 | -0.603 | 0.172 | 0.474 | 0.0676 | 0.328 | -0.0554 | 0.351 | -0.909

From PubChem BioAssay
